Values without a mark were called inactive. Results filed as inconclusive are left out. Active and inactive are the calls of the source. Calls follow the shape of the dose curve; as a rule, active = well fitted curve in the direction sought with a large enough effect; inconclusive = small, poorly fitted or top-dose-only effect, or another doubt; inactive = no such curve, though single readings can be large; an effect the other way counts as inactive or inconclusive.

Assay [1] addresses Glutathione peroxidase 1 (Homo sapiens) (UniProt P07203). Kind of assay: Primary qHTS Assay for Inhibitors of Recombinant Selenoprotein Glutathione Peroxidase 1 (GPX1) (AID 1845191). Also: nearly all actives have a fitted effect of over 65% in size. Also: potency is read from the fitted curve at half-maximal effect. As to activity, negative = inhibition: % is scaled to controls: 0 for no effect and ±100 for the full control effect. An outline of the steps: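 NADPH consumption tracked by fluorescence at 340/450 nm between t=0 and t=15 min, room temperature. Final mix: 10 nM GPX1, 100 nM glutathione reductase, 1 mM GSH, 0.5 mM NADPH, 0.5 mM cumene hydroperoxide, 0.01% BSA; 30 min compound–enzyme preincubation.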
(In general: In qHTS, concentration-response curves come from the screen itself.)

Assay [2] concerns the target Phospholipid hydroperoxide glutathione peroxidase GPX4 (Homo sapiens) (UniProt P36969). Description: Primary qHTS Assay for Inhibitors of Recombinant Selenoprotein Glutathione Peroxidase 4 (GPX4) (AID 1845192). Also: nearly all actives have a fitted effect of over 65% in size. Also: potency is read from the fitted curve at half-maximal effect. As to activity change, negative = inhibition: series mostly up to about 50 µM; % is scaled to controls: 0 for no effect and ±100 for the full control effect. In short, it runs like this: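 NADPH consumption followed by fluorescence at 340/450 nm, t=0 and after 15 min at room temperature. Reaction started with cumene hydroperoxide (0.5 mM final) after 30 min compound–GPX4 preincubation; final 200 nM GPX4, 100 nM GR, 1 mM GSH, 0.5 mM NADPH.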

The target in assay [3] is Luciferin 4-monooxygenase (Photinus pyralis) (UniProt P08659). Description: Primary firefly luciferase (FLuc) qHTS assay for identification of artifact compounds. (AID 1845220). Also: nearly all actives have a fitted effect of over 60% in size. Also: potency is read from the fitted curve at half-maximal effect.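 As to activity change, negative = inhibition: series mostly up to about 54 µM; plate controls were DMSO vehicle for no effect and no enzyme for full effect.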 In short, it runs like this:
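Compounds sat 15 min at room temperature with 10 uM luciferin and 10 uM ATP (pH 7.6 Tris acetate). Firefly luciferase (10 nM final) was then added, and luminescence was read 5 min later. Data normalized to no-enzyme and DMSO controls were Hill-fitted.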

Assay [4] can be described thus: Primary fluorescence-based thiol-reactive (MSTI) qHTS assay for identification of artifact compounds. (AID 1845221).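 Also: series mostly up to about 54 µM; thiol-reactive compounds lower the probe fluorescence signal; nearly all actives have a fitted effect of over 65% in size.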 An outline of the steps: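 MSTI probe at 4 uM final in 2% DMSO/PBS pH 7.4; compounds, 1 h at room temperature in dark. Fluorescence Ex/Em 525/598 nm, normalised to Acetyl-MSTI and MSTI, fitted to 4-parameter Hill.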
Assay [5] relates to Nanoluciferase (engineered Oplophorus gracilirostris luciferase). Kind of assay: Primary Nanoluciferase (NLuc) qHTS assay for identification of artifact compounds. (AID 1845222).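 Also: series mostly up to about 54 µM; 0% = DMSO and -100% = no enzyme.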 In short, it runs like this:
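Luminescence from secreted NLuc (filtered, 1:55-diluted S16 cell medium) read 5 min after Nano-Glo substrate; compounds preincubated 15 min, RT. Hill fits of inhibition normalized to DMSO and no-enzyme.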

The nature of assay [6]: Primary redox qHTS assay for identification of artifact compounds. (AID 1845223).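 Also: 0% = DMSO and 100% = reference compound.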 An outline of the steps:
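Redox-cycling detection via DTT (250 uM final) oxidation coupled to Amplex Red (25 uM)/HRP (250 mU/mL) in HBSS. 15 min preincubation plus 30 min after DTT, room temperature. Ex/Em 525/598 nm; 4-parameter Hill fit against DMSO and 10 uM DA3003.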

Chain of Glutathione peroxidase 1 (Homo sapiens) (P07203 whole entry, looked up): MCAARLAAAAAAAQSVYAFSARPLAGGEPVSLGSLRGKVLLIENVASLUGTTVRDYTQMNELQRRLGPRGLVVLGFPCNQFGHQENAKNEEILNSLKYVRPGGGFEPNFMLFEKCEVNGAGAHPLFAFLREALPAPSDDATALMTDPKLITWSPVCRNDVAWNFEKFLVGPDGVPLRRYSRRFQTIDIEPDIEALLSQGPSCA
Chain of Phospholipid hydroperoxide glutathione peroxidase GPX4 (Homo sapiens) (P36969 whole entry, looked up): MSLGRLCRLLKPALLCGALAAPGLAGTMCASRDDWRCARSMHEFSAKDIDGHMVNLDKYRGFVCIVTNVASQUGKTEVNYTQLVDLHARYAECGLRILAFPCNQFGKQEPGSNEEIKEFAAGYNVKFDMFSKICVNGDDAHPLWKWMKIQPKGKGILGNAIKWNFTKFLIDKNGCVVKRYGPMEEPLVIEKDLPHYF

As to `NC(=O)CCCSc1nc(N)nc(-c2c(Cl)cc3c4c(cccc24)COC3)n1`, the Potency result in assay [1], in assay [2], in assay [3], in assay [4], in assay [5] and in assay [6] was “inactive” each time.
With `CS/C=C/C(=O)O[C@@H]1CCC2=CC(=O)C(=C(C)C)C[C@]2(C)[C@H]1C`, the Potency result in assay [1], in assay [2], in assay [3], in assay [4], in assay [5] and in assay [6] was “inactive” each time.
As for `Cc1cc(F)ccc1-c1nc(NCCN=C(N)NC#N)nc2c1ccc(=O)n2-c1c(F)cccc1F`, the Potency was 20.2 µM (active) in assay [1] and 22.7 µM (active) in assay [2]. In addition, the Potency result in assay [3], in assay [4], in assay [5] and in assay [6] was “inactive” each time.
With `COC1=CC(=O)C=C(C)C12Oc1c(Cl)c(OC)cc(OC)c1C2=O` (centres undefined), the Potency entry in assay [1], in assay [2], in assay [3], in assay [4], in assay [5] and in assay [6] was “inactive” in each case.
In the case of `Cc1ccc(NC(=O)c2ccc(CN3CCNCC3)cc2)cc1Nc1nccc(-c2cccnc2)n1`, the Potency result in assay [1], in assay [2], in assay [4], in assay [5] and in assay [6] was “inactive” in each case. Further, in assay [3], the Potency is 6.75 µM (active).
With `O=C(Nc1ccc(CN2CCOCC2)cc1)c1ccc(-c2cccc(Cl)c2)o1`, the Potency result in assay [1], in assay [2], in assay [3], in assay [4], in assay [5] and in assay [6] was “inactive” throughout.
Take `COC(=O)c1ccnc(-c2cc(C(=O)Nc3ccc(C4(N)CC4)cc3)ccn2)c1`: the Potency result in assay [1], in assay [2], in assay [3], in assay [4], in assay [5] and in assay [6] was “inactive” throughout.
For `COc1ccc(C2=NC(c3ccc(Cl)cc3)C(c3ccc(Cl)cc3)N2C(=O)N2CCNC(=O)C2)c(OC(C)C)c1` (centres undefined), the Potency entry in assay [1], in assay [2], in assay [3], in assay [4], in assay [5] and in assay [6] was “inactive” each time.
Take `COc1ccc(OC)c(-c2ccc(NC(=O)c3ccncc3F)cc2)c1`: the Potency result in assay [1], in assay [2], in assay [3], in assay [4], in assay [5] and in assay [6] was “inactive” in each case.
For `Cc1c(C(=O)Nc2ccc(N3CCC(N4CCOCC4)CC3)c(C#N)c2)cnn1-c1ccc(Cl)cc1`, the Potency result in assay [1], in assay [2], in assay [3], in assay [4], in assay [5] and in assay [6] was “inactive” in each case.
As for `O=C(c1cc(Cc2n[nH]c(=O)c3ccccc23)ccc1F)N1CCCNCC1`, the Potency entry in assay [1], in assay [2], in assay [3], in assay [4], in assay [5] and in assay [6] was “inactive” each time.
Consider `C=CC(C)(O)CC/C=C(\C)C(=O)OC1C(O)C(CO)OC(OC(=O)C23CCC(C)(C)CC2C2=CCC4C5(C)CCC(OC6OC(COC7OCC(OC(C)=O)C(O)C7OC7OC(COC(C)=O)C(O)C(O)C7OC(C)=O)C(O)C(O)C6OC6OCC(O)C(O)C6O)C(C)(C)C5CCC4(C)C2(C)C(O)C3O)C1OC1OCC(OC2OCC(O)C(OC3OCC(O)C(O)C3O)C2O)C(O)C1O` (centres undefined), for which the results for the activity, negative = inhibition in assay [1] and in assay [5] were -15.5% [at 9.52 µM] and 0% [at 6.45 µM], respectively. Also, the outcome in assay [2] is “inactive [at 9.73 µM]”; in assay [3] it was “inactive [at 6.45 µM]”. Also, in assay [4], the activity change, negative = thiol reactive was 140% [at 6.41 µM]. In addition, in assay [6], the redox activity (% of DA3003) was 4.4% [at 6.41 µM].
On to `O=C(NCCN1CCOCC1)c1cc2c(Oc3ccc(NC(=O)C4(C(=O)Nc5ccc(F)cc5)CC4)cc3)ccnc2[nH]1`, for which the Potency entry in assay [1], in assay [2], in assay [3], in assay [4], in assay [5] and in assay [6] was “inactive” each time.
For the molecule `CN(C)CCN(Cc1ccc(-c2ccc(CNCCc3ccccc3)cc2)cc1)C(=O)CCC1CCCC1`, the Potency entry in assay [1], in assay [2], in assay [3], in assay [4], in assay [5] and in assay [6] was “inactive” each time.
As to `CNC(=O)[C@@H](c1ccccc1)N1CCc2cc(OC)c(OC)cc2[C@@H]1CCc1ccc(C(F)(F)F)cc1`, the Potency entry in assay [1], in assay [2], in assay [3], in assay [4], in assay [5] and in assay [6] was “inactive” each time.
Consider `Fc1ccc(CN2CCC(Nc3ccc(C(F)(F)F)nn3)CC2)cc1F`, for which the Potency result in assay [1], in assay [2], in assay [3], in assay [4], in assay [5] and in assay [6] was “inactive” each time.
As to `CC1(C)CCC2(C(=O)OC3OC(COC4OC(CO)C(O)C(O)C4O)C(O)C(O)C3O)CCC3(C)C(=CCC4C5(C)CCC(OC6OCC(O)C(O)C6O)C(C)(C)C5CCC43C)C2C1O` (centres undefined), the Potency entry in assay [1] and in assay [2] was “inactive” each time. For the same molecule, the activity change, negative = inhibition in assay [3] was 0.58% [at 11.6 µM]. Further, in assay [4], the activity change, negative = thiol reactive was 122% [at 11.5 µM]. For the same molecule, the activity, negative = inhibition in assay [5] was -1.73% [at 11.6 µM]. Besides, the redox activity (% of DA3003) in assay [6] is 18.7% [at 11.5 µM].
Consider `COC1CC(=O)C23C(=O)NC(CC(C)C)C2C(C)C(C)=CC3/C=C(\C)CCCC1O` (centres undefined), for which the Potency result in assay [1], in assay [2], in assay [3], in assay [4], in assay [5] and in assay [6] was “inactive” each time.
On to `C/C=C/CCC1Cc2cc(O)c(CCCC)c(O)c2C(=O)O1` (centres undefined), for which the Potency entry in assay [1], in assay [2], in assay [3], in assay [4], in assay [5] and in assay [6] was “inactive” each time.
